# Measured values: the supplement of paper PMC11732987, “Enantioselective OTUD7B fragment discovery through chemoproteomics screening and high-throughput optimisation” (Communications Chemistry, 2025)
# A number with no mark means an inactive call.
# What was measured:
# Experiment in all cases: log2 ratio of Biotin-Ahx-Ub-VS probe labelling (fragment/DMSO); higher = less target engagement (more negative = stronger competition), active = hit call of the paper (q ≤ 0.05, log2 ratio ≤ -1)
# Details in all cases: compound concentration: 200 uM; treatment time: 3 h
# ALG13 = biological target: T1, ALG13 (UniProt Q9NP73)
# T1 sequence (whole entry): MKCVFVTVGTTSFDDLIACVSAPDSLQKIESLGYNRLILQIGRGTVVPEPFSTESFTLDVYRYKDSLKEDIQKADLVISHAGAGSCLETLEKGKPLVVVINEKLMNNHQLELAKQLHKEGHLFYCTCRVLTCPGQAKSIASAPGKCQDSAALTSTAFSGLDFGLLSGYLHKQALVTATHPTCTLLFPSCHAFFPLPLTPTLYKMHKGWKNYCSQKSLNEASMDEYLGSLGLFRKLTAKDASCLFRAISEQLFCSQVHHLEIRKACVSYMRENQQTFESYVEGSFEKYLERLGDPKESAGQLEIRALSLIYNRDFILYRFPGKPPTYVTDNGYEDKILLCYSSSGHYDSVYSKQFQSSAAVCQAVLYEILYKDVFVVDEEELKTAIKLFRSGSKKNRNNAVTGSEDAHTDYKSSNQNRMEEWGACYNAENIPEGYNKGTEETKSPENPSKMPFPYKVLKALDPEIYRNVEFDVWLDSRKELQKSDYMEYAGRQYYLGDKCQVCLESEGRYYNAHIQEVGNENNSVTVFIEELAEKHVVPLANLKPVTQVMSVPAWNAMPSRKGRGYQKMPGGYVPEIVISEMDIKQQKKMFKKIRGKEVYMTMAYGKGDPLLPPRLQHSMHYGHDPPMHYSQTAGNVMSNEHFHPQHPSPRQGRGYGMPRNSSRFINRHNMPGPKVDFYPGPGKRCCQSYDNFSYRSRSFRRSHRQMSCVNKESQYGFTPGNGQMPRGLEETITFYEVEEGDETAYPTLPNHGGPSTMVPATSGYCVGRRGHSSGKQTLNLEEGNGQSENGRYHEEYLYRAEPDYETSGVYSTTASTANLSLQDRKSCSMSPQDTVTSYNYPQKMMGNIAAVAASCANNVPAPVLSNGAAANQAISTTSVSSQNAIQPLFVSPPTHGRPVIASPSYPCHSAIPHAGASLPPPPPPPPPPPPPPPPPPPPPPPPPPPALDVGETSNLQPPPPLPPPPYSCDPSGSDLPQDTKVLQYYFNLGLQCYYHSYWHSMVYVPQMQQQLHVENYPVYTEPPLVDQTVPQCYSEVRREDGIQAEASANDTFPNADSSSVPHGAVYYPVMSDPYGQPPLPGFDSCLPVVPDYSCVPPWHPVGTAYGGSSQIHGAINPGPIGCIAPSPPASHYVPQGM
# Summary of the method: (§1)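 Average log2 ratios of fragment over vehicle were obtained by unpaired t-test from global-median-normalised Spectronaut label-free quantities. Proteins with ≥2 unique peptides were included. HEK293T lysate (495 µg per sample) was treated in triplicate with fragment at 200 µM or vehicle for 3 h, then with Biotin-Ahx-Ub-VS at 0.5 µM final for 1 h, and labelled DUBs were NeutrAvidin-enriched and run by diaPASEF LC-MS/MS.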
# ATXN3 = ATXN3 (UniProt P54252)
# Sequence of ATXN3 (P54252 whole entry): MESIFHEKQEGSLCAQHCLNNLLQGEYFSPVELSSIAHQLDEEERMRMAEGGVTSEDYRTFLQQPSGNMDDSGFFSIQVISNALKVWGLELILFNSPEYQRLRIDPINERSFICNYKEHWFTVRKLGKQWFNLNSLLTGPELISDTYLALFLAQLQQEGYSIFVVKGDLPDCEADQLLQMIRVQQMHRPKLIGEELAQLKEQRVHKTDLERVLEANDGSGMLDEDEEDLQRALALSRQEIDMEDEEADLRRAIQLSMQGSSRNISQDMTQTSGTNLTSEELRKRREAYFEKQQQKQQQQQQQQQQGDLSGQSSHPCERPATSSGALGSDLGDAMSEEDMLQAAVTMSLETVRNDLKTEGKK
# Summary of the method: as §1
# BAP1 = biological target: T2, BAP1 (UniProt Q92560)
# T2 sequence (whole entry): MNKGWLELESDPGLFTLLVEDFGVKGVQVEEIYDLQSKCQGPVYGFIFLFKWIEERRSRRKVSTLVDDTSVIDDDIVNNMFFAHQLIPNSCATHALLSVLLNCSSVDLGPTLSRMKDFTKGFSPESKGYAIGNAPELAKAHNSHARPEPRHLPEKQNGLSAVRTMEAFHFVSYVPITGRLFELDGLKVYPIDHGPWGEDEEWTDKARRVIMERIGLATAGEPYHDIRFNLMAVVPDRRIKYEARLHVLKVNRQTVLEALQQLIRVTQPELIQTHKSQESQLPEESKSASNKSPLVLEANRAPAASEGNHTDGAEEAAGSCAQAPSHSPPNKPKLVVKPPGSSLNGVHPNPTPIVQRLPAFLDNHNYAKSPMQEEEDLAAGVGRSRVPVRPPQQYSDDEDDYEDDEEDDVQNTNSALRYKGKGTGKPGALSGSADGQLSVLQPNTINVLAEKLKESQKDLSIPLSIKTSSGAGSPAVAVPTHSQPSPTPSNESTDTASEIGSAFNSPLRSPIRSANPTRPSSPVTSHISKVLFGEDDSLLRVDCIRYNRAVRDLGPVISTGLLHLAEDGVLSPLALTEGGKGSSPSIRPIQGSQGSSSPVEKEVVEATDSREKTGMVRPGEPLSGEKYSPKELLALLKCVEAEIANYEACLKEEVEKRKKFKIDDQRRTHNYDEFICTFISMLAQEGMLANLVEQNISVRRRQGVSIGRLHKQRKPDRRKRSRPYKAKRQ
# Summary of the method: as §1
# EIF3F = EIF3F (UniProt O00303)
# Sequence of EIF3F (O00303 whole entry): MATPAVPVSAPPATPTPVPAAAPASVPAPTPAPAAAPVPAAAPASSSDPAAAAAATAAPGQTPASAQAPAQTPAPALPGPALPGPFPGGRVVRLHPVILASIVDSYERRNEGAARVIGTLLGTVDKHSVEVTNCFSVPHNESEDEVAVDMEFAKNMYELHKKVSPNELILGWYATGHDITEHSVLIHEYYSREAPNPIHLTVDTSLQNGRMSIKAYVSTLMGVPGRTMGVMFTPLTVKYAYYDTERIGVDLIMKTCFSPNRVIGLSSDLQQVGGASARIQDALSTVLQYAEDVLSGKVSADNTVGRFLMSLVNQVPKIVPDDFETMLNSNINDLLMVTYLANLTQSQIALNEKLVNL
# Summary of the method: as §1
# EIF3H = EIF3H (UniProt O15372)
# Sequence of EIF3H (O15372 whole entry): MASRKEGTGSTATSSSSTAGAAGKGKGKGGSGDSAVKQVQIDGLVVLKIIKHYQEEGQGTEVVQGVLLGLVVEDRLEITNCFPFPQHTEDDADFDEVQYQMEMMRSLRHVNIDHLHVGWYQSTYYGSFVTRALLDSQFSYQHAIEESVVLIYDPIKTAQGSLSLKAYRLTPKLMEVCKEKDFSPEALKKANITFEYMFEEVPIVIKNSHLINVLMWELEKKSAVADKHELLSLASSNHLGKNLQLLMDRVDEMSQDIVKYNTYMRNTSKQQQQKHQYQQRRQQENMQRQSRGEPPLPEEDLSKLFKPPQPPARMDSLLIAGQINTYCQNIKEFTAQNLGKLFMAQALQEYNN
# Summary of the method: as §1
# FAM105A = biological target: T3, FAM105A (UniProt Q9NUU6)
# T3 sequence (whole entry): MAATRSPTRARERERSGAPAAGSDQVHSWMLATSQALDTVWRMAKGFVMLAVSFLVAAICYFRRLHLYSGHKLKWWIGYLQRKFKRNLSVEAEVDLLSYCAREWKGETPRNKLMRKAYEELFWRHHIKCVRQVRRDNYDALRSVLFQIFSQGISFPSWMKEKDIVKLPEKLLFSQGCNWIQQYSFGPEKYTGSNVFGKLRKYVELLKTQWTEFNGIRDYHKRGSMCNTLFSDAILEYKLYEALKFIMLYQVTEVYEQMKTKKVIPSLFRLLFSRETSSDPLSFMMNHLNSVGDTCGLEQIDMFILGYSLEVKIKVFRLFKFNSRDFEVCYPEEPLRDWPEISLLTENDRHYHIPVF
# Summary of the method: as §1
# OTUB1 = OTUB1 (UniProt Q96FW1)
# Sequence of OTUB1 (Q96FW1 whole entry): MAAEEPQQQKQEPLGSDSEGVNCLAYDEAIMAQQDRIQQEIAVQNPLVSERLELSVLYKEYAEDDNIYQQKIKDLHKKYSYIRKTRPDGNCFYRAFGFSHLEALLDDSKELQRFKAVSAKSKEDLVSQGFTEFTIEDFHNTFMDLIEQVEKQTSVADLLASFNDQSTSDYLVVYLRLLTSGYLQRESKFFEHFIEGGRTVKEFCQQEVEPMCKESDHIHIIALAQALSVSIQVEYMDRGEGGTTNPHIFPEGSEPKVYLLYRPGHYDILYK
# Summary of the method: as §1
# OTUD4 = biological target: T4, OTUD4 (UniProt Q01804)
# T4 sequence (whole entry): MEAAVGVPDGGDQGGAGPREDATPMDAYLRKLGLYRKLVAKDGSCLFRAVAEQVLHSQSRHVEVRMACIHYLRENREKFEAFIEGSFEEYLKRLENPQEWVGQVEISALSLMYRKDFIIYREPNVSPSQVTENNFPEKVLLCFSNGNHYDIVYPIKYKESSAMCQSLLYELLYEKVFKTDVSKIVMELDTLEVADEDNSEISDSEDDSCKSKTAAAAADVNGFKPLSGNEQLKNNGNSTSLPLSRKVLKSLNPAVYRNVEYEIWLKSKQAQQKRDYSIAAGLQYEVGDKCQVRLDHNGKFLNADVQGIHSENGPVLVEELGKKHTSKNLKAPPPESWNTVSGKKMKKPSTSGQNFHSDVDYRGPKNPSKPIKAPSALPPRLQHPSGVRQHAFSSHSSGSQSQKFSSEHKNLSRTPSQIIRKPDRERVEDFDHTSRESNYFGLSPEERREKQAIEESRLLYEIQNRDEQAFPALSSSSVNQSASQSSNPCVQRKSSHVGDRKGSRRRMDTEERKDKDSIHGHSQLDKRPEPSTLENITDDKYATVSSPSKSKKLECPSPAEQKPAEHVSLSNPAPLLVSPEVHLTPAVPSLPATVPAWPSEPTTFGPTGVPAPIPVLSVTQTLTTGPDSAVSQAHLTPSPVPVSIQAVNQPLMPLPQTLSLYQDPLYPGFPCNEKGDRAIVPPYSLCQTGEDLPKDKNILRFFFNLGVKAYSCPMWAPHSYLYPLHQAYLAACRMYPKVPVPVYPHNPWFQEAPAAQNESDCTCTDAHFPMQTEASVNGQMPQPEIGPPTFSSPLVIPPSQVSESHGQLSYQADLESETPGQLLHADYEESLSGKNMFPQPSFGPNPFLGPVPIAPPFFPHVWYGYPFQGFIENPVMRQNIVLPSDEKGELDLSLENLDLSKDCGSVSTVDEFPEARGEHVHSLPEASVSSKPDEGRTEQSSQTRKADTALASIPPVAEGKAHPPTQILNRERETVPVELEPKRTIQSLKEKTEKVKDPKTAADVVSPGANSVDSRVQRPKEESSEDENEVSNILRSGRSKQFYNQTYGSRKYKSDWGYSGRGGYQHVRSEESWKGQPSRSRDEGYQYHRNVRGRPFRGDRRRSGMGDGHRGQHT
# Summary of the method: as §1
# OTUD5 = biological target: T5, OTUD5 (UniProt Q96G74)
# T5 sequence (whole entry): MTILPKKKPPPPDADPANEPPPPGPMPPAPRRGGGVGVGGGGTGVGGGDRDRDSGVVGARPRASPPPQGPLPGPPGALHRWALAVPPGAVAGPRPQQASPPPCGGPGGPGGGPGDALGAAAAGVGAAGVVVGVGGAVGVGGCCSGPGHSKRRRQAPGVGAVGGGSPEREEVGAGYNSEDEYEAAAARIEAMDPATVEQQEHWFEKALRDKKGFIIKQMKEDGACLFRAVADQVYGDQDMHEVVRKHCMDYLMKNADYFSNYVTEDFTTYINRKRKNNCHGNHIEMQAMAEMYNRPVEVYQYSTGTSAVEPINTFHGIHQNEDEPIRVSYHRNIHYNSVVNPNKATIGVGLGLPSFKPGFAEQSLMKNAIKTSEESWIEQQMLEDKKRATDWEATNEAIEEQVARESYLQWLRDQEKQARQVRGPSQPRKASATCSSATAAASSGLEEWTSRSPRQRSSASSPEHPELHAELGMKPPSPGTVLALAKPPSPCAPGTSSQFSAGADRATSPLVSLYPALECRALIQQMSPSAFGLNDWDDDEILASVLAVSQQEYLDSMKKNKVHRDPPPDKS
# Summary of the method: as §1
smiles,measurement,setting,value
O=C(CCl)N1CCC(S(=O)(=O)c2ccc(F)cc2)CC1,log2 ratio of Biotin-Ahx-Ub-VS probe labelling,ALG13,-0.536
same,log2 ratio of Biotin-Ahx-Ub-VS probe labelling,ATXN3,-0.72
same,log2 ratio of Biotin-Ahx-Ub-VS probe labelling,BAP1,-1.46 (active)
same,log2 ratio of Biotin-Ahx-Ub-VS probe labelling,EIF3F,-0.133
same,log2 ratio of Biotin-Ahx-Ub-VS probe labelling,EIF3H,0.256
same,log2 ratio of Biotin-Ahx-Ub-VS probe labelling,FAM105A,-0.39
same,log2 ratio of Biotin-Ahx-Ub-VS probe labelling,OTUB1,0.147
same,log2 ratio of Biotin-Ahx-Ub-VS probe labelling,OTUD4,-0.273
same,log2 ratio of Biotin-Ahx-Ub-VS probe labelling,OTUD5,-0.457
